# Source: ChEMBL document CHEMBL3988442, “University of Dundee, Small-Polar-MMV Screening Library” (2021)
# The campaign covered roughly 53,000 compounds. About 900 (1.7%) showed an effect of 50% or more. The entries come from a sample that favours strong results as a whole.
# Test system: Mycobacterium tuberculosis
# Assay: Cornell - Phenotypic assay to identify agents that inhibit growth of Mycobacterium tuberculosis
# Assay type: functional
# Set-up: scale not given: direction of the effect not stated beside the values
# Settings: 10 mM as filed; unlikely as a test dose
row,SMILES,Percent Effect [%]
1,CN1CCCN(c2nc(C3CCCC3)nc3c2cnn3C)CC1,65.73
2,Cc1nn(C)c2nc(N(C)CCN(C)C3CCCC3)sc12,37.55
3,Cc1nc(N)ncc1C(=O)N1CCCC1(C)C(=O)N(C)C (centres undefined),14.34
4,COc1cccc(CN2CCCCCC2c2cccs2)c1OC (centres undefined),35.04
5,O=C(NCc1ccc(Br)cc1)C1(O)CCSCC1,26.99
6,Cc1ccc(CNCc2cccc(NC(=O)CCN3CCOCC3)c2)s1,14.02
7,COc1ccc2c3c1CN(C(C)=O)CC3=CC(C)(C)CO2,9.21
8,CCOc1cc(C)c(-c2cc(N)[nH]n2)cc1OCC,10.44
9,COCCN1C(=O)CC(N2CCN(c3ccc(OC)cc3)CC2)C1=O (centres undefined),55.38
10,CNc1cccc(C2CN(C(=O)CNS(C)(=O)=O)CCO2)n1 (centres undefined),-23.18
11,COC(=O)CNC(=O)C(C)Oc1ccccc1C(F)(F)F (centres undefined),-2.134
12,c1cncc(CNCCc2cccs2)c1,34.29
13,O=C(Nc1ccccn1)C1CCN(C(=O)COc2ccccc2F)C1 (centres undefined),-42.88
14,CCNC(=O)c1ccoc1CN1c2ccccc2CC1C (centres undefined),70.88
15,Cc1ccc(C(=O)NCc2ccnc(C3CCCOC3)n2)s1 (centres undefined),2.557
16,CCN(C)C(=O)c1cc(-c2ccn(C(C)C)n2)n2ccccc12,68.36
17,COc1ccc2c(c1)CN(c1cc(N3CCCC3CO)ncn1)CC2 (centres undefined),24.46
18,COc1cccc(CN(Cc2ccco2)Cc2[nH]cnc2C)c1.O=C(O)CC(O)(CC(=O)O)C(=O)O,-15.02
19,COCC1CCCN(C(=O)c2ccc(NC(=O)CC(C)C)c(C)c2)C1 (centres undefined),-1.652
20,CCOc1cc(CN(C)CCCC#N)ccc1OC(F)F,7.532
21,CCC(CN1CCOCC1)n1cncc1-c1ccc2c(c1)CCN2CC.Cl (centres undefined),11.86
22,Cc1ccccc1CSc1ncc(Br)c(C(=O)O)n1,12.49
23,CCS(=O)(=O)CC(=O)Nc1cc(-c2cccc(F)c2F)n[nH]1,15.94

row,SMILES,Percent Effect [%]
1,COc1ncccc1CNCc1c(C)nn(C)c1N(C)C,-66.33
2,c1ccc(OCc2nc(CNCCn3cccn3)cs2)cc1,-6.946
3,NC(=O)CN1CCC2(CC1)C[C@@H](O)[C@H](c1ccccc1)NC2=O,-49.18
4,Cc1nc(-c2cccc(N3CCC(N4CCCC(C#N)C4)CC3)c2)cs1 (centres undefined),11.96
5,CN(Cc1cccnc1)[C@@H]1CN(c2ncc(F)cn2)[C@@H]2CCCO[C@H]12,19.63
6,Cc1cc(NC(=O)c2nc(N3CCCC3)ncc2Cl)nc(C(C)C)n1,24.2
7,CNC(=O)NCC1CCC2(CCN(C(=O)c3ccccc3)CC2)CO1 (centres undefined),2.943
8,O=C(CC(SC1CCCCC1)C(=O)O)c1ccc(Cl)cc1 (centres undefined),11.66
9,COc1cccc(N2CCN(Cc3ncc[nH]3)CC2=O)c1,-18.02
10,O=C(Cc1ccccc1O)Nc1ccc(N2CCCC2)nc1,-5.098
11,CCn1cc(NC(=O)CN2CCC(Oc3ccccc3C)CC2)c(C)n1,45.29
12,Cn1cccc1C(O)CNC(=O)c1ccc(C(F)(F)F)cc1 (centres undefined),56.65
13,CCC1CNCc2cc3c(C)ccc(C)c3nc2O1 (centres undefined),61.63
14,CC(C#N)CN(C)C(=O)CCNC(=O)OC(C)(C)C (centres undefined),19.92
15,CC(C)c1cc(C2CCCN2C(=O)CN2C(=O)OC(C)(C)C2=O)no1 (centres undefined),16.26
16,O=C1CC(c2ccsc2)c2sc(C(=O)O)c(-c3ccccc3)c2N1 (centres undefined),-23.75
17,CCCC1c2cccn2CCN1C(=O)Cn1cnc2sc(C)cc2c1=O (centres undefined),53.74
18,Cc1nnc2n1CCN(C(=O)c1cc(C)n(-c3ccccc3)c1C)C2,-35.93
19,Cc1cccnc1CN1CCN(c2noc(-c3ccccc3)n2)CC1,16.84
20,CCn1ccnc1CN1CCN(C(C)C(=O)N2CCCC2)CC1 (centres undefined),-13
21,CCN(Cc1ccncc1)CC1(O)CCN(C(=O)c2cccc(C)n2)C1 (centres undefined),-8.223
22,CCn1cc(NC(=O)NC(CO)Cc2c[nH]c3ccccc23)cn1 (centres undefined),-8.114
23,CCCN1CCCn2nc(CNS(=O)(=O)c3cccc(F)c3)cc2C1,-34.67

row,SMILES,Percent Effect [%]
1,CN(C)Cc1cc(C2CCCCN2S(=O)(=O)c2cccc(Cl)c2)nn1C.Cl (centres undefined),9.135
2,Cc1ccc(NC(=O)c2coc(C)n2)c(C)c1,2.34
3,COc1cccc(N2CCN(Cc3cccc(CCN)c3)CC2=O)c1,56.89
4,C[S+]([O-])c1nncn1CC(=O)c1ccc2c(c1)CCO2 (centres undefined),2.009
5,O=C1CN([C@@H]2CC[C@@H](NS(=O)(=O)c3ccccc3)[C@H]2O)CCN1,55.41
6,Cc1[nH]c2c(C)cccc2c1CC(=O)N(C)CCN(C)C.O=C(O)CC(O)(CC(=O)O)C(=O)O,27.37
7,CCOC(=O)N1CCNC(c2cccs2)C1 (centres undefined),-4.593
8,CCn1cnnc1CNC(=O)N1CCN(c2cccs2)CC1,-10.74
9,NC(=O)C1=NN2C(=NS(=O)(=O)c3ccccc32)N1,18.26
10,COCCNC(=O)C(C)n1nc(-c2ccc(C)o2)cc(N)c1=O (centres undefined),-59.92
11,O=C(O)c1csc(S(=O)(=O)Nc2c(F)cccc2-n2cccn2)c1,-80.25
12,CC1N(c2cnn(C)c2)C(=O)COC12CCN(Cc1ccco1)CC2.O=C(O)C(F)(F)F (centres undefined),2.626
13,Cc1nc(C)n(CC2CCCN(c3ncnc4sccc34)C2)n1 (centres undefined),-6.342
14,O=C(NCc1ccccc1)NCc1nc(-c2ccncc2)n[nH]1,13.27
15,CNc1nc2c(s1)C(c1ccc(F)cc1Cl)CC(=O)N2 (centres undefined),32.27
16,CCOC(=O)CCC(=O)N1CCC(CSCc2ccco2)CC1,59.48
17,CCN1CCn2c(C)cnc2C12CCN(C(=O)c1cscn1)CC2.O=C(O)C(F)(F)F.O=C(O)C(F)(F)F,-12.15
18,COCC(=O)N(Cc1ccc2[nH]ccc2c1)C1CC1,26.94
19,NC(=O)C1=NC2=NS(=O)(=O)c3ccccc3N2N1Cc1ccccc1Cl,106.2
20,CSc1sc2c(O)cc(=O)[nH]c2c1C(N)=O,28.59
21,CC(=O)N1CCCC(c2nc(N(C)C)ncc2-c2ccccc2)C1 (centres undefined),12.04
22,CC(C)(C)OC(=O)N1CCn2c(nnc2C2CCCNC2)C1 (centres undefined),-27.32
23,Cc1cnc(N2CCc3onc(COc4cccnc4)c3C2)nc1,-20.46
